Targets with a hit are over-represented here; the source holds about 7,900 in all. About 0.6% of all pairs of compound and target were hits.
Key:
Test in all cases: log2 fold change, soluble protein after heating vs DMSO (PISA); higher = thermal stabilisation; K562 cells, 10 uM, 30 min; active = over 0.2 and 3.5 SD of the protein, either way, in both replicates (recomputed)
[1] = compound: COC1=CC=C(C=C1)CN2C=CC3=C2C=C(C=C3)C(=O)NO
How it was run: (§1)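 Soluble protein was quantified by TMTpro 16plex LC-MS/MS after channel sums were equalised. It was obtained as the supernatant after 21,000xg for 90 min from pooled aliquots of K562 cells (2×10^6 cells/mL, 10 μM compound, 30 min) heated for 3 min across 48°C-58°C and extracted in PBS with 0.5% NP-40 at 4°C. Thermal stability values are relative to control samples and come from duplicates. They are given as log2 fold changes.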

filanesib = compound: CON(C)C(=O)N1N=C(c2cc(F)ccc2F)S[C@@]1(CCCN)c1ccccc1 [filanesib]
How it was run: as §1

zotarolimus = compound: CO[C@H]1C[C@@H]2CC[C@@H](C)[C@@](O)(O2)C(=O)C(=O)N2CCCC[C@H]2C(=O)O[C@H]([C@H](C)C[C@@H]2CC[C@H](n3cnnn3)[C@H](OC)C2)CC(=O)[C@H](C)/C=C(\C)[C@@H](O)[C@@H](OC)C(=O)[C@H](C)C[C@H](C)/C=C/C=C/C=C/1C [zotarolimus]
How it was run: as §1

idasanutlin = compound: COc1cc(C(=O)O)ccc1NC(=O)[C@@H]1N[C@@H](CC(C)(C)C)[C@](C#N)(c2ccc(Cl)cc2F)[C@H]1c1cccc(Cl)c1F [idasanutlin]
How it was run: as §1

alisertib = compound: COc1cc(Nc2ncc3c(n2)-c2ccc(Cl)cc2C(c2c(F)cccc2OC)=NC3)ccc1C(=O)O [alisertib]
How it was run: as §1

[2] = compound: COc1cc2nc(-c3cc(F)ccc3O)nc(N[C@@H]3CNC[C@H]3C(C)(C)O)c2cc1OC
How it was run: as §1

gefitinib = compound: COc1cc2ncnc(Nc3ccc(F)c(Cl)c3)c2cc1OCCCN1CCOCC1 [gefitinib]
How it was run: as §1

[3] = compound: COc1cccc2cc(-c3nc([C@H]4CC[C@H](C(=O)O)CC4)n4ncnc(N)c34)[nH]c12
How it was run: as §1

lapatinib = compound: CS(=O)(=O)CCNCc1ccc(-c2ccc3ncnc(Nc4ccc(OCc5cccc(F)c5)c(Cl)c4)c3c2)o1 [lapatinib]
How it was run: as §1

pictilisib = compound: CS(=O)(=O)N1CCN(Cc2cc3nc(-c4cccc5[nH]ncc45)nc(N4CCOCC4)c3s2)CC1 [pictilisib]
How it was run: as §1

Measured: log2 fold change

LSS (UniProt P48449)
inactive: [1] 0.205 | filanesib 0.026 | zotarolimus -0.027 | idasanutlin -0.116 | alisertib 0.121 | [2] 0.16 | gefitinib 0.126 | [3] -0.014 | lapatinib 0.02 | pictilisib 0.07

MAPKAPK3 (UniProt Q16644)
UniProt Q16644, sequence (Q16644 whole entry, looked up): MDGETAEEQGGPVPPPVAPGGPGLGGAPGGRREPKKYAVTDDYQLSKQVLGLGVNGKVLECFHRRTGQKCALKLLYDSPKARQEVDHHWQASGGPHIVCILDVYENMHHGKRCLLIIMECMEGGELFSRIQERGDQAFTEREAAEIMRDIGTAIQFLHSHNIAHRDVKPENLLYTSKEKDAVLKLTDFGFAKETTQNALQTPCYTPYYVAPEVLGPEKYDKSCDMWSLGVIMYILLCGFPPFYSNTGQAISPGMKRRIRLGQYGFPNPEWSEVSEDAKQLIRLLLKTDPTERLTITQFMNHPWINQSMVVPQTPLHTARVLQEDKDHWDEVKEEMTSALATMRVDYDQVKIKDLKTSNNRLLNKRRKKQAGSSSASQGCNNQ
inactive: [1] -0.146 | filanesib 0 | zotarolimus -0.034 | idasanutlin -0.088 | alisertib 0.018 | [2] 0.037 | gefitinib 0.27 | [3] 0.01 | lapatinib -0.065 | pictilisib 0.039

LEMD3 (UniProt Q9Y2U8)
inactive: [1] 0.036 | filanesib 0 | zotarolimus 0.107 | idasanutlin -0.023 | alisertib 0.073 | [2] -0.001 | gefitinib -0.013 | [3] 0.069 | lapatinib 0.044 | pictilisib 0.047

ME2 (UniProt P23368)
inactive: [1] -0.037 | filanesib 0.012 | zotarolimus -0.052 | idasanutlin 0.196 | alisertib 0.002 | [2] 0.076 | gefitinib 0.023 | [3] -0.046 | lapatinib -0.003 | pictilisib 0.056

LUC7L3 (UniProt O95232)
UniProt O95232, sequence (O95232 whole entry, looked up): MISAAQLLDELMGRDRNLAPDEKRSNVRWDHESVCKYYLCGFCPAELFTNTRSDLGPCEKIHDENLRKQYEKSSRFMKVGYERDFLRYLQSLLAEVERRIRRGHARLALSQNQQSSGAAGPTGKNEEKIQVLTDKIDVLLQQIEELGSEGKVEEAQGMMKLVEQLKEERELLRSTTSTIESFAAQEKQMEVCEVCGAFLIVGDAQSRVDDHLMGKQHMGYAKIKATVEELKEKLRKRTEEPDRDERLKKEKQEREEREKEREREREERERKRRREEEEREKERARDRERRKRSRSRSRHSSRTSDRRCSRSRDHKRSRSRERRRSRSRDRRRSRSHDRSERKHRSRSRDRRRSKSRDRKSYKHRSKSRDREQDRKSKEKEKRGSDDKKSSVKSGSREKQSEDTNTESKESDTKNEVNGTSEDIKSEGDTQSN
inactive: [1] 0.106 | filanesib 0.083 | zotarolimus 0.003 | idasanutlin 0.031 | alisertib -0.009 | [2] 0.021 | gefitinib -0.04 | [3] 0.011 | lapatinib 0.045 | pictilisib 0.011

MAP4 (UniProt E7EVA0)
inactive: [1] -0.027 | filanesib 0.216 | zotarolimus -0.1 | idasanutlin 0.023 | alisertib -0.094 | [2] -0.134 | gefitinib 0.109 | [3] -0.024 | lapatinib 0.186 | pictilisib 0.019

MICOS13 (UniProt Q5XKP0)
inactive: [1] 0 | filanesib -0.095 | zotarolimus -0.048 | idasanutlin -0.144 | alisertib -0.014 | [2] -0.082 | gefitinib -0.032 | [3] 0.079 | lapatinib -0.063 | pictilisib -0.001

INPP1 (UniProt P49441)
UniProt P49441, sequence (P49441 whole entry, looked up): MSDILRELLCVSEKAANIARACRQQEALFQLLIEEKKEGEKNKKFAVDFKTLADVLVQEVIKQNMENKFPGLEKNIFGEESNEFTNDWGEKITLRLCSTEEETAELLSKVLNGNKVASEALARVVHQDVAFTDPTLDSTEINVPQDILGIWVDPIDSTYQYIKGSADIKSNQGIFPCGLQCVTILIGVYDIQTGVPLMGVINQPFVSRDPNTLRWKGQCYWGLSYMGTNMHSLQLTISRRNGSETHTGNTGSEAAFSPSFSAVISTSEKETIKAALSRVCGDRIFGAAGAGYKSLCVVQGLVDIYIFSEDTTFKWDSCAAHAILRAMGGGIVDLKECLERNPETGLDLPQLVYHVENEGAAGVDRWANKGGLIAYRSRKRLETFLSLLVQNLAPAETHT
inactive: [1] -0.086 | filanesib -0.019 | zotarolimus 0.048 | idasanutlin -0.123 | alisertib -0.056 | [2] 0.101 | gefitinib -0.031 | [3] 0.03 | lapatinib -0.049 | pictilisib -0.116

LNPK (UniProt Q9C0E8)
UniProt Q9C0E8, sequence (Q9C0E8 whole entry, looked up): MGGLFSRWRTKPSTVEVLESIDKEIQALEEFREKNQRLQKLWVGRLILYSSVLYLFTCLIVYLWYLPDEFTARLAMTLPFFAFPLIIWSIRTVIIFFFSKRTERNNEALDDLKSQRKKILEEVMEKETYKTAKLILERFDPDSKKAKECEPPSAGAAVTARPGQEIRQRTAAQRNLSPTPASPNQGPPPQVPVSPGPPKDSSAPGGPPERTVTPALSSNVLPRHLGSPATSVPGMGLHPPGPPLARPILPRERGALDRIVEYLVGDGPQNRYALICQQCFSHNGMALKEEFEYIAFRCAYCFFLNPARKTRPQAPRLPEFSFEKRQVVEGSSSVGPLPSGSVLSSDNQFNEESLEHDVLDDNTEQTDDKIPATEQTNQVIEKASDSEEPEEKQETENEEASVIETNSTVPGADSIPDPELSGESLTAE
inactive: [1] 0.007 | filanesib -0.005 | zotarolimus -0.049 | idasanutlin -0.002 | alisertib -0.034 | [2] 0.001 | gefitinib 0.025 | [3] 0.079 | lapatinib -0.008 | pictilisib 0.017

LUC7L (UniProt Q9NQ29)
inactive: [1] -0.094 | filanesib 0.178 | zotarolimus -0.013 | idasanutlin 0.052 | alisertib -0.07 | [2] 0.024 | gefitinib -0.104 | [3] 0.017 | lapatinib 0.007 | pictilisib 0.092

KIF11 (UniProt P52732)
inactive: [1] -0.004 | zotarolimus 0.074 | idasanutlin 0.026 | alisertib 0.011 | [2] 0.043 | gefitinib -0.002 | [3] -0.063 | lapatinib -0.018 | pictilisib 0.046
active: filanesib 1.1

MAPK12 (UniProt P53778)
UniProt P53778, sequence (P53778 whole entry, looked up): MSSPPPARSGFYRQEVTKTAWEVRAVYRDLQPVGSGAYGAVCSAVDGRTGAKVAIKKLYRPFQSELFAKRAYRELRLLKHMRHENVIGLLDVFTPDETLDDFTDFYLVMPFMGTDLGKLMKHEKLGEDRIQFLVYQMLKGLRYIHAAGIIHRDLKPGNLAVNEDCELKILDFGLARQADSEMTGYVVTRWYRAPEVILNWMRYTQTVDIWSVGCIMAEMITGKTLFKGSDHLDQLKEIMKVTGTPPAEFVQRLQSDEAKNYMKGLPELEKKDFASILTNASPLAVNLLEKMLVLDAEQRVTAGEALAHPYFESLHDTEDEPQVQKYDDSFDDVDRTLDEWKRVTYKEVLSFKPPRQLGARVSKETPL
inactive: [1] 0.066 | filanesib -0.062 | zotarolimus 0.026 | idasanutlin -0.072 | alisertib -0.115 | [2] 0.084 | gefitinib -0.269 | [3] 0.093 | lapatinib -0.056 | pictilisib 0.062

MAP2K3 isoform 3 (UniProt P46734)
inactive: [1] 0.076 | filanesib 0.01 | zotarolimus -0.018 | idasanutlin -0.019 | alisertib 0.152 | [2] 0.166 | gefitinib -0.086 | [3] -0.022 | lapatinib -0.079 | pictilisib 0.07

KHDC4 (UniProt Q7Z7F0)
inactive: [1] 0.14 | filanesib -0.025 | zotarolimus 0.035 | idasanutlin -0.043 | alisertib -0.003 | [2] 0.025 | gefitinib 0.015 | [3] -0.026 | lapatinib -0.025 | pictilisib -0.028

JMJD6 isoform 3 (UniProt Q6NYC1)
inactive: [1] -0.061 | filanesib -0.039 | zotarolimus 0.03 | idasanutlin 0.019 | alisertib 0.013 | [2] -0.088 | gefitinib 0.059 | [3] -0.021 | lapatinib -0.016 | pictilisib 0.039

IRF3 (UniProt Q14653)
UniProt Q14653, sequence (Q14653 whole entry, looked up): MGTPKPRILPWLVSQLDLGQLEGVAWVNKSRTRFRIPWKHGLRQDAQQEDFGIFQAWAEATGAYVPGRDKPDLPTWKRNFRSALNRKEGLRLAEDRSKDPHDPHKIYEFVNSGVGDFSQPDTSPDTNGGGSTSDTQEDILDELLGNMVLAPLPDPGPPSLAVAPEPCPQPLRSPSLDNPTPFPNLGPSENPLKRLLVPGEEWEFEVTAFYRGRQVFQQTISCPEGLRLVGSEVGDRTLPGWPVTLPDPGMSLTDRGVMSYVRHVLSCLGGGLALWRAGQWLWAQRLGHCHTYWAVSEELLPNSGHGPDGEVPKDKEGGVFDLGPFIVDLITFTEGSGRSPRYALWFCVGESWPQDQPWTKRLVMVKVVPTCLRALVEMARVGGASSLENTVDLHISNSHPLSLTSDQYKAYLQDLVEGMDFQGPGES
inactive: [1] -0.075 | filanesib -0.141 | zotarolimus 0.021 | idasanutlin -0.073 | alisertib -0.085 | [2] -0.08 | gefitinib 0.011 | [3] 0.023 | lapatinib -0.003 | pictilisib 0.053

LTV1 (UniProt Q96GA3)
UniProt Q96GA3, sequence (Q96GA3 whole entry, looked up): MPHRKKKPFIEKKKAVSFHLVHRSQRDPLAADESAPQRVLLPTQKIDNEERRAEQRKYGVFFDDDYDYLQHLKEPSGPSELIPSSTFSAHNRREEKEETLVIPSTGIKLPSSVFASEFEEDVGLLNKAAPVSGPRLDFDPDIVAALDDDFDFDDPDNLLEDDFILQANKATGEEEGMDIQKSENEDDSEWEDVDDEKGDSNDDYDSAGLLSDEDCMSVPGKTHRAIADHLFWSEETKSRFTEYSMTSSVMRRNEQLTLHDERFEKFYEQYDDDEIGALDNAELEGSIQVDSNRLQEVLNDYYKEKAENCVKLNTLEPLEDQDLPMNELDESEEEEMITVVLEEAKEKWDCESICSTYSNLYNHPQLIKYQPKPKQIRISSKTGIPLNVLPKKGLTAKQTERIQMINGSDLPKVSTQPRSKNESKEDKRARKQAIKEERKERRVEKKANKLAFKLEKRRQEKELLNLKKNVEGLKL
inactive: [1] -0.019 | filanesib 0.17 | zotarolimus 0.067 | idasanutlin 0.133 | alisertib -0.06 | [2] 0.022 | gefitinib -0.097 | [3] -0.095 | lapatinib 0.05 | pictilisib 0

MAGEA9 (UniProt P43362)
UniProt P43362, sequence (P43362 whole entry, looked up): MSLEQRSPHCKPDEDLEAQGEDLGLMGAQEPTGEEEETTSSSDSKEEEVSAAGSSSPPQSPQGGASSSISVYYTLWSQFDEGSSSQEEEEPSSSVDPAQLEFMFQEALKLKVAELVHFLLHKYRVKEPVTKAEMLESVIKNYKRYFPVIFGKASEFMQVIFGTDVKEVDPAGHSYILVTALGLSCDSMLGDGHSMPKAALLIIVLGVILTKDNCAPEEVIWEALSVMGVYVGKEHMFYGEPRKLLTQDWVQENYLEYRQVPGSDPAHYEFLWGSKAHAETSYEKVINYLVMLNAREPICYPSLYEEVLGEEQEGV
inactive: [1] -0.246 | filanesib 0.003 | zotarolimus 0.015 | idasanutlin 0.087 | alisertib 0.057 | [2] 0.024 | gefitinib 0.034 | [3] 0.033 | lapatinib -0.018 | pictilisib -0.018

KIAA1324L (UniProt A8MWY0)
inactive: [1] -0.03 | filanesib 0.091 | zotarolimus -0.09 | idasanutlin 0.07 | alisertib -0.013 | [2] 0.028 | gefitinib 0.109 | [3] 0.049 | lapatinib -0.026 | pictilisib 0.005

MAPKAPK2 (UniProt P49137)
UniProt P49137, sequence (P49137 whole entry, looked up): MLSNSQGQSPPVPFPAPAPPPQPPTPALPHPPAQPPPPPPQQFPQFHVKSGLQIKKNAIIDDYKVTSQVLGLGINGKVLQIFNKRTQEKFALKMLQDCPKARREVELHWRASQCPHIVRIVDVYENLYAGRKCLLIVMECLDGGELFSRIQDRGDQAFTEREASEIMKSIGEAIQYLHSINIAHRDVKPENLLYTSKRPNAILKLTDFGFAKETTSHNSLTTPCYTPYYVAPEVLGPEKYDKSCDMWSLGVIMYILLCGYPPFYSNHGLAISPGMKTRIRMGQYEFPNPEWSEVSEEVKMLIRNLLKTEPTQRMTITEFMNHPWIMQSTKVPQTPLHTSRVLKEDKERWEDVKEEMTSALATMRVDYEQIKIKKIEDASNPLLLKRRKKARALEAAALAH
inactive: [1] 0.066 | filanesib -0.06 | zotarolimus -0.012 | idasanutlin -0.054 | alisertib -0.03 | [2] 0.118 | gefitinib 0.11 | [3] 0.01 | lapatinib -0.025 | pictilisib 0.023

ILK (UniProt Q13418)
active: [1] -0.444
inactive: filanesib 0.023 | zotarolimus -0.052 | idasanutlin 0.021 | alisertib 0.038 | [2] 0.036 | gefitinib 0.007 | [3] 0 | lapatinib -0.05 | pictilisib 0.068

ILF3 isoform 7 (UniProt Q12906)
inactive: [1] 0.022 | filanesib 0.213 | zotarolimus -0.047 | idasanutlin 0.095 | alisertib -0.061 | [2] 0.174 | gefitinib -0.022 | [3] -0.06 | lapatinib 0 | pictilisib 0.018

IPO7 (UniProt O95373)
inactive: [1] 0.053 | filanesib -0.094 | zotarolimus 0.014 | idasanutlin -0.103 | alisertib -0.087 | [2] -0.111 | gefitinib 0 | [3] -0.014 | lapatinib -0.008 | pictilisib -0.006

MCU (UniProt Q8NE86)
inactive: [1] -0.056 | filanesib -0.152 | zotarolimus 0.164 | idasanutlin -0.091 | alisertib -0.053 | [2] -0.053 | gefitinib -0.049 | [3] 0.054 | lapatinib -0.099 | pictilisib 0.09

MIF (UniProt P14174)
inactive: [1] 0.027 | filanesib 0.024 | zotarolimus 0.029 | idasanutlin 0.043 | alisertib 0.043 | [2] -0.082 | gefitinib 0.082 | [3] -0.043 | lapatinib -0.034 | pictilisib -0.141

LMNB2 (UniProt Q03252)
inactive: [1] -0.023 | filanesib 0.1 | zotarolimus -0.064 | idasanutlin 0.099 | alisertib 0.004 | [2] -0.005 | gefitinib -0.001 | [3] 0.069 | lapatinib 0.059 | pictilisib 0.03

MEAK7 (UniProt Q6P9B6)
UniProt Q6P9B6, sequence (Q6P9B6 whole entry, looked up): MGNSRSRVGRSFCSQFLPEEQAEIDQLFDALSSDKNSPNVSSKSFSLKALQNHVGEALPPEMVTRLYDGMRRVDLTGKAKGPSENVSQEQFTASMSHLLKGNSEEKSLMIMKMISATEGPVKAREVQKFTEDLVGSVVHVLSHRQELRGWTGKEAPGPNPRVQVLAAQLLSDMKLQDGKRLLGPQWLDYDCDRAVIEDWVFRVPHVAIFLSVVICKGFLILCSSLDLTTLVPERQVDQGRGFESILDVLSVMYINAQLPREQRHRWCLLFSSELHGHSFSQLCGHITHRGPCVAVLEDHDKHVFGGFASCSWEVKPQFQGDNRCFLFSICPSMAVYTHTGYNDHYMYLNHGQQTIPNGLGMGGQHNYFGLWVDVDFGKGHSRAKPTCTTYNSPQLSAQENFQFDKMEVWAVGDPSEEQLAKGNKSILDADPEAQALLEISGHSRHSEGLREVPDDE
inactive: [1] -0.046 | filanesib -0.109 | zotarolimus -0.002 | idasanutlin -0.013 | alisertib -0.012 | [2] -0.101 | gefitinib -0.142 | [3] -0.055 | lapatinib 0.087 | pictilisib -0.063

MAP4K5 (UniProt Q9Y4K4)
UniProt Q9Y4K4, sequence (Q9Y4K4 whole entry, looked up): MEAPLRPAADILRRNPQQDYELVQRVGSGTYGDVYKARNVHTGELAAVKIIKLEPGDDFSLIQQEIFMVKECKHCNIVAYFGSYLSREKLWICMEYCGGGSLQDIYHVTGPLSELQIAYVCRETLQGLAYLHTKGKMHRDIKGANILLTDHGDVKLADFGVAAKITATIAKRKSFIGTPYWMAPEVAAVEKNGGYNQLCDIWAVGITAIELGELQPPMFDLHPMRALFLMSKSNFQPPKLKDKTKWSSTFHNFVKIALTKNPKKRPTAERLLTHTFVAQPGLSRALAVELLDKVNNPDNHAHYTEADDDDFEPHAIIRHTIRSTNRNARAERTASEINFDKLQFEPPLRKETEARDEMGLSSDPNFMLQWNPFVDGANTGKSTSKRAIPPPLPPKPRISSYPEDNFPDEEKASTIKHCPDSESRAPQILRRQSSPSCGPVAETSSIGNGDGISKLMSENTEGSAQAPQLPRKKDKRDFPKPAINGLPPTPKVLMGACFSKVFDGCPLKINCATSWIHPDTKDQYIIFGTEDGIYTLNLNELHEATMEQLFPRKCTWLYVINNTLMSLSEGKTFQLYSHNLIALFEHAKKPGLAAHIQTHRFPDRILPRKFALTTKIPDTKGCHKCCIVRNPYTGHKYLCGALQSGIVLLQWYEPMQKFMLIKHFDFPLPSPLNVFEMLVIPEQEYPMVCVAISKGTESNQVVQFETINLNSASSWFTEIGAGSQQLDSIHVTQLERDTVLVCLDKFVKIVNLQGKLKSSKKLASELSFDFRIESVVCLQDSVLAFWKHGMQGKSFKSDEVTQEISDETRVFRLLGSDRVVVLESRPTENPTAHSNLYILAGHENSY
inactive: [1] 0.01 | filanesib -0.083 | zotarolimus 0.021 | idasanutlin 0.067 | alisertib 0.134 | [2] 0.224 | gefitinib -0.011 | [3] 0.011 | lapatinib 0.15 | pictilisib 0.012

LEMD2 (UniProt Q8NC56)
inactive: [1] -0.051 | filanesib -0.211 | zotarolimus 0 | idasanutlin -0.008 | alisertib 0.044 | [2] -0.271 | gefitinib 0.061 | [3] 0.047 | lapatinib 0.133 | pictilisib -0.007
